PP1 inh – blocks human PP1-alpha phosphatase, a PP5 counter-screen; purified PP1alpha, OMFP fluorescence; inhibition, % at 6.7 µM; 320,000 tested, 0.9% active; P62136; AID 2235;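 active means inhibition above the mean inhibition of all tested compounds plus 3 SD, computed separately for each screening campaign, cut at about 15% in these data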
Beta2AR agonist – activates human beta-2 adrenergic receptor causing internalization; response, % (concentration not given with the values); P07550; Am2.2-beta2AR cells, FAP receptor internalization, flow cytometry; 340,000 tested, 0.43% active;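 active means response above a set limit, near 3 SD of response in nonfluorescent compounds, cut at about 42% in these data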
NadD inh – blocks S. aureus nicotinate mononucleotide adenylyltransferase. 360,000 tested, 0.78% active. inhibition, % at 20 µM. purified NadD enzyme, colorimetric absorbance read-out; in the data active means inhibition above about 26%
Exocytosis inh – blocks lytic granule exocytosis; TALL-104 LAMP-1 surface exposure, flow cytometry; cells stimulated with thapsigargin and PMA; inhibition, % at 10 µM; 360,000 tested, 0.66% active; AID 651702;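 active means inhibition above about 55%, limit read from the data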
GRK2 inh – human GRK2 inhibition via aptamer displacement; P25098; bead flow cytometry, FAM-aptamer displacement from GRK2; inhibition of aptamer binding, % at 10 µM; 330,000 tested, 0.59% active; AID 488847;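 active means inhibition of aptamer binding above 40%, roughly 3 SD of noise, on plates passing a quality check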;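 further: median bead fluorescence of bound FAM aptamer so fluorescent compounds give negative values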
Target sequence (P25098 whole entry, looked up): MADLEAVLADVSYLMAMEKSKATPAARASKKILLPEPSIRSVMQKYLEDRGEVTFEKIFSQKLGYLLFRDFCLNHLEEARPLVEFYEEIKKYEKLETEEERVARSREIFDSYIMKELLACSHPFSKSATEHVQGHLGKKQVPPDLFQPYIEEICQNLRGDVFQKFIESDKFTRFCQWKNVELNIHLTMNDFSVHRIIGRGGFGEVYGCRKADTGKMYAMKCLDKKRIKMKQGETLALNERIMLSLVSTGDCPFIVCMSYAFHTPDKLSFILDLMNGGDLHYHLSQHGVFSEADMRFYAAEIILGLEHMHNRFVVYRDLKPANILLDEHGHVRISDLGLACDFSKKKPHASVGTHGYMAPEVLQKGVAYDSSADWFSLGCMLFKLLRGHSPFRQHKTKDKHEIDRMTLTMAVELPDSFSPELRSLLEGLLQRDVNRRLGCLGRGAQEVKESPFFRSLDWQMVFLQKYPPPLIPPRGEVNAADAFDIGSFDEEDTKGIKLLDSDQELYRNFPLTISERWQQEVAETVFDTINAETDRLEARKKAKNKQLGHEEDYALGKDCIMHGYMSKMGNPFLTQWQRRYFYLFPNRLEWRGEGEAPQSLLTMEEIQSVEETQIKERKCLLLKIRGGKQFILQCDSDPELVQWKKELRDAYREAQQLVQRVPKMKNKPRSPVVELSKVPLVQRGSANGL
Beta2AR ag CP1 – agonists of human beta-2 adrenergic receptor | shares compounds with Beta2AR agonist | 1,100 tested, 25% active | percent response (surface receptor), % at 10 µM | Am2.2-beta2AR cells, FAP surface receptor, flow cytometry; stronger effect = lower value;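 active means surface receptor percent response at or below 58%, roughly 3 SD from nonfluorescent compounds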
FAP fluor counter – fluorescence artifact in beta-2AR agonist FAP counterscreen; 1,100 tested, under 10 active; Am2.2 cells, FAP fluorogen flow cytometry; stronger effect = lower value; shares compounds with Beta2AR agonist; AID 588765; calls only at 10 µM;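 active means percent response below a set limit in fluorescence channel 1 and below 50% in channel 8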
NadD inh conf – confirmation of Staphylococcus aureus NadD inhibitors. purified S. aureus NadD, colorimetric enzyme assay. AID 624309. shares compounds with NadD inh. inhibition, % at 20 µM. 2,000 tested, 13% active; in the data active means inhibition mostly above about 42%, no sharp cut-off; inactive means mostly below about 42%
Exocytosis CP01 – blocks lytic granule exocytosis; shares compounds with Exocytosis inh; TALL-104 cells, LAMP-1 externalization, flow cytometry; stimulated with PMA plus thapsigargin; inhibition, % at 10 µM; 1,500 tested, 11% active; in the data active means inhibition above about 60%;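 further: 0% = stimulated vehicle wells and 100% = unstimulated wells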
An asterisk follows results filed as active; i = inactive; x = no result shown. Shown are actives, neighbours in structure and some others; about 2.9% of the full set was active somewhere.

SMILES | PP1 inh | Beta2AR agonist | NadD inh | Exocytosis inh | GRK2 inh | NadD inh conf | others
O=C(Nc1ccc(S(=O)(=O)N2CCCCC2c2cccnc2)cc1)c1ccccc1F (centres undefined) | 3 | -5 | -2 | 0 | 3 | x | Beta2AR ag CP1=134;FAP fluor counter=i
CCC(=O)NC(c1cccs1)c1ccc2cccnc2c1O (centres undefined) | 1 | 3 | 9 | 6 | 0 | x | Beta2AR ag CP1=105;FAP fluor counter=i
Cc1nn(-c2ccc(F)cc2)c2c1cc(C#N)c1nc3ccccc3n12 | -2 | 0 | 13 | 5 | 0 | x
CCOC(=O)C1CCN(c2c(NCc3ccc(C(=O)Nc4ccc(C)cc4)cc3)c(=O)c2=O)CC1 | -2 | 2 | 2 | -1 | 2 | x
COc1ccccc1OCCC(=O)Nc1cccc(S(=O)(=O)N2CCCCC2)c1 | 5 | 8 | -7 | -6 | 0 | x
CCOc1cc(N2CCOCC2)c(OCC)cc1NC(=O)CN1CCCC1 | -2 | 10 | -2 | 6 | 2 | x
O=C(NCCCN1CCCC1=O)c1cccc(C(F)(F)F)c1 | -5 | -1 | -4 | -1 | 10 | x
CC(C)(C)c1ccc(-c2cc(C(=O)NNC(=O)Nc3ccccc3)c3ccccc3n2)cc1 | 8 | 43* | 37* | -3 | 0 | 24
O=C(Cn1c(NCCO)nc2ccccc21)NCCc1ccccc1 | 2 | -10 | 0 | -1 | 2 | x
Cc1ccc([N+](=O)[O-])cc1S(=O)(=O)Nc1ccc(-c2ccc(N3CCCC3)nn2)cc1 | 7 | 7 | 38* | -3 | 1 | 37
c1ccc(CN(Cc2ccccc2)C(c2ccnc3ccccc23)c2nnnn2-c2ccc3c(c2)OCCO3)cc1 (centres undefined) | x | x | 40* | -4 | x | 35
COc1ccccc1-c1cc(C(F)(F)F)nc(S(=O)(=O)CCCC(=O)N2CCCCC2C)n1 (centres undefined) | 2 | 35 | 2 | 64* | 10 | x | Beta2AR ag CP1=66;FAP fluor counter=i;Exocytosis CP01=4
Cc1ccc2cccc(NS(=O)(=O)c3ccccc3)c2n1 | -1 | x | x | x | 0 | x | Beta2AR ag CP1=119;FAP fluor counter=i
COc1cccc(NC(=O)Nc2nc(SC)ns2)c1 | 2 | -89 | -4 | 29 | 0 | x
O=c1oc2ccc3ccccc3c2cc1-c1nnc(-c2cccs2)o1 | -3 | -5 | 50* | -2 | 0 | 10
Cc1ccc(Cn2c(N)c(S(=O)(=O)c3cccs3)c3nc4ccccc4nc32)cc1 | -2 | 52* | 32* | 1 | 1 | 30 | Beta2AR ag CP1=74;FAP fluor counter=i
O=C(c1ccc2c(=O)n(Cc3ccco3)c(=S)[nH]c2c1)N1CCN(c2ccccc2)CC1 | -1 | 3 | 28* | -3 | 0 | 24
COc1cccc(CN2CCN(Cc3nc(C(C)C)cs3)CC2CCO)c1 (centres undefined) | 2 | 7 | -2 | 1 | 4 | x
c1ccc(Nc2nc(NCc3ccco3)c3ccccc3n2)cc1 | 16* | 18 | -4 | 77* | 0 | x | Beta2AR ag CP1=80;FAP fluor counter=i;Exocytosis CP01=6
Cc1cccc(NC(=O)c2cc(NC(=O)c3ccccc3)ccc2N2CCCCC2)c1 | 2 | -5 | 32* | 0 | 0 | 20
CCCCn1c(=N)n(CC(=O)c2ccc(Br)s2)c2ccccc21 | 10 | 82* | -6 | 82* | 37 | x | Beta2AR ag CP1=0.9*;FAP fluor counter=i;Exocytosis CP01=96*
Cc1ccnc(NS(=O)(=O)c2ccc(N3C(=O)c4c(Cl)c(Cl)c(Cl)c(Cl)c4C3=O)cc2)n1 | -5 | -4 | 34* | 0 | 4 | 6
O=C(Nc1ccc(S(=O)(=O)Nc2nccs2)cc1)c1cccc(N2C(=O)c3ccccc3C2=O)c1 | -1 | 2 | 39* | -14 | 2 | 58* | Beta2AR ag CP1=108;FAP fluor counter=i

Screening data from PubChem BioAssay.
